The values below come from PubChem BioAssay.

Test [1] has as its target Albumin (Bos taurus) (UniProt P02769). In words: compounds binding labelled BSA control protein – biochemical, small-molecule microarray, Alexa647 label, 635/667 nm fluorescence, artefact control for SMM control protein annotation, profiling panel (AID 1118).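 Also: score merges 667 nm emission intensity and signal-to-noise per printed compound spot.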 As to conditions: BSA-A647 binding, fluorescence 635 nm, higher = more signal.
A short description of test [2]: probe aXIP binding to arrayed compounds – biochemical, NeuroSMM set, 635/667 nm fluorescence, primary screen (AID 1119).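 Also: probe is the protein aXip251-270 applied at 1 µg/mL to compound-printed slides; binding of probe to printed compounds measured as 667 nm fluorescence plus signal to noise.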 As to conditions: small-molecule microarray, higher = more signal, called active from +8 up or from −8 down.
Test [3] in a line: probe aNOTCH3 binding on compound microarray – biochemical, small-molecule microarray, 635/667 nm fluorescence, primary screen (AID 1120).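 Also: probe is a biotin-tagged antibody raised against NOTCH3 rather than NOTCH3 protein; score merges spot fluorescence near 667 nm with spot signal to noise.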 As to conditions: higher = more signal.
Test [4] is described as follows: probe aNOTCH2 binding on compound microarray – biochemical, small-molecule microarray, 635/667 nm fluorescence, primary screen (AID 1121).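 Also: score merges feature fluorescence read at 667 nm with its signal to noise.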 The following applies: higher = more signal.
The target in test [5] is Carbonic anhydrase 2 (Homo sapiens) (UniProt P00918). Kind of test: compounds binding carbonic anhydrase 2 – biochemical, small-molecule microarray, Alexa647-labelled CAII, profiling panel (AID 1122). As to conditions: CAII-A647 binding fluorescence, higher = more signal.
Test [6] is described as follows: COS7 lysate on small-molecule microarray, probe aHis, 635 nm (AID 1123).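 Also: z-score combines 667nm fluorescence intensity with signal-to-noise per printed compound spot.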 The following applies: COS7 cell lysate, fluorescence, higher = more signal.
Test [7] in a line: probe aLAP1 signal on lysate-treated microarray – cell lysate, small-molecule microarray, COS7 lysate, primary screen (AID 1124).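 Also: lysate comes from COS7 cells expressing LAP1 and is applied at 0.3 µg/mL; score merges spot fluorescence near 667 nm with signal-to-noise over triplicate slides.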 The following applies: probe aLAP1, fluorescence, higher = more signal.
In test [8] the test system is Sam68 (KHDRBS1). In words: compounds binding KHDRBS1 protein – biochemical, small-molecule microarray, 635 nm fluorescence, primary screen (AID 1125).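 Also: score merges 667 nm channel intensity with signal to noise over triplicate slides.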 As to conditions: higher = more signal.
Test [9] has as its system Chordin-like protein 2 (CHRDL2). Kind of test: compounds binding chordin-like 2 – biochemical, small-molecule microarray, 635 nm fluorescence, primary screen (AID 1126).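 Also: printed compound slides probed with Chrdl2 protein at 4 µg/mL for 1 h at 4 C; score merges 667 nm emission intensity with signal to noise over three replicate slides.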 As to conditions: fluorescence 635 nm, higher = more signal.
For test [10], the target named is Concanavalin-A (Canavalia ensiformis) (UniProt P02866). Kind of test: compounds binding concanavalin A lectin – biochemical, small-molecule microarray, Alexa647 label, 635 nm, artefact control for SMM control protein annotation, primary screen (AID 1127).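 Also: z combines 667 nm emission intensity with signal-to-noise across three replicate slides.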 The following applies: ConA-A647 binding fluorescence, higher = more signal.

Active and inactive are the calls of the source.

Chain of Concanavalin-A (Canavalia ensiformis) (P02866 whole entry, looked up): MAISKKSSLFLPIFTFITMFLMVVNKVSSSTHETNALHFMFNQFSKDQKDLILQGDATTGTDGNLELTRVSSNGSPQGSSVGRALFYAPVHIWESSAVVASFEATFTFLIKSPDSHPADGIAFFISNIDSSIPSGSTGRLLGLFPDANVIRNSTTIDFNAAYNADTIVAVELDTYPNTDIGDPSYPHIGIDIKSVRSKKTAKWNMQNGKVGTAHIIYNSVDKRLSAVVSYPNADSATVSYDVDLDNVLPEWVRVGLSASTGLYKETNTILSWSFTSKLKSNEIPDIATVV
Chain of Albumin (Bos taurus) (P02769 whole entry, looked up): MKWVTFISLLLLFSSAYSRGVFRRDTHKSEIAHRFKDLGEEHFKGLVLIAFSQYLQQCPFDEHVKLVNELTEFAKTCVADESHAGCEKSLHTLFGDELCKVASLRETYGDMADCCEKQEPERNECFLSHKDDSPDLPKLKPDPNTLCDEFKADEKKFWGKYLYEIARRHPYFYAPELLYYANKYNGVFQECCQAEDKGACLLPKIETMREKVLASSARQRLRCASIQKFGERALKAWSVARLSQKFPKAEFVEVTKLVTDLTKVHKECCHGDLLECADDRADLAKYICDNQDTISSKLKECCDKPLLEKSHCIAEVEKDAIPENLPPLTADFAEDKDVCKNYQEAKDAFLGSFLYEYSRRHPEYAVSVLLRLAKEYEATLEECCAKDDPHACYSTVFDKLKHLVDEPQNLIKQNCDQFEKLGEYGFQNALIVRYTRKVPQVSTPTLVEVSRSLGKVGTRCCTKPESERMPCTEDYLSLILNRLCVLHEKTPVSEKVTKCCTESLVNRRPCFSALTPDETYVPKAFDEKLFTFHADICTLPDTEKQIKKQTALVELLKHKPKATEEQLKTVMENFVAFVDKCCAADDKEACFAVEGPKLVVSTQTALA

Take `CC(C)c1ccc(NN2C(C(O)c3ccc(C#N)cc3)C=CC3C(=O)N(c4ccccc4)C(=O)C32)cc1` (stereo not given): the composite z-score was 1.04 in test [1]; 0.33 in test [3]; -0.0296 in test [4]; 0.358 in [5]; 2.84 in test [6]; 0.982 in test [7]. The composite z-score in test [8] came out at 1.3; in test [9], 0.0494; in test [10], 0.926. The composite Z-score in test [2] was 0.238 (inactive).
Regarding `C=C(/C(=C/C[C@H](OC(=O)c1ccncc1)c1ccc(CO)o1)c1cnc2ccccc2c1)C(C)C`, the composite z-score in [1] is 0.702; in test [3], 0.169; in test [4], -0.0216; in [5], 0.902; in test [6], 0.75; in test [7], -0.159. The composite z-score was determined as 1.12 in [8], 0.684 in [9] and 1.11 in test [10]. In [2], the composite Z-score was -0.55 (inactive).
`COc1ccc([Si](C)(C)[C@@H]2[C@@H](CC(=O)N(CCO)Cc3ccccc3)O[C@]3(C(=O)N(Cc4cccc(N5CCCCC5=O)c4)c4ccccc43)[C@H]2C)cc1`: the composite z-score in [1] was 0.11; in [3], -0.22; in test [4], -0.131; in test [5] it was 0.52; in test [6] it was 1.86; in test [7], -0.104. Besides, the composite z-score came out at 0.646 in test [8], 0.905 in test [9] and 1.03 in [10]. The composite Z-score in [2] was 0.42 (inactive).
In the case of `COc1cc(NN2C(C(O)c3cc(OC)c(OC)c(OC)c3)C=CC3C(=O)N(C)C(=O)C32)cc(OC)c1OC` (stereo not given), the composite z-score in test [1] is 1.03; in test [3], 0.499; in test [4], -0.0028; in test [5] it was 0.67; in [6], 2.77; in [7], 0.0495. Further, the composite z-score was 1.23 in test [8], 0.0976 in test [9] and 0.894 in test [10]. In test [2], the composite Z-score was 0.328 (inactive).
Take `CCOC(=O)C[C@H]1[C@H](OC(=O)Cc2ccc3c(c2)OCO3)[C@@H](NC(=O)C2CCCCC2)c2cc(OCCCO)ccc2N1C(=O)c1ccccc1`: the composite z-score in test [1] is 0.869; in [3], -0.0647; in test [4], -0.14; in test [5] it was 0.112; in test [6], 0.469; in [7], 0.124. For the same molecule, the composite z-score in [8] was 0.249; in [9] it was -0.311; in test [10], 0.833. In addition, in test [2], the composite Z-score is 0.394 (inactive).
For `CCCC=C(CCC)[C@@H](NC(=O)c1cccs1)c1ccc(C(=O)OC)cc1`, the composite z-score in test [1] is -0.0481; in test [3], 1.29; in test [4], 0.728; in [5], 0.0222; in test [6] it was 0.0362; in test [7], -0.0022. Also, the values for the composite z-score in [8], in test [9] and in [10] were -0.411, 0.513 and 0.588, respectively. Also, in test [2], the composite Z-score was 0.0599 (inactive).
Turning to `COc1cccc(C)c1NC(=O)O[C@H]1[C@H](OC(=O)Nc2ccc3c(c2)OCO3)[C@@H](OC(=O)Nc2ccc3c(c2)OCO3)[C@@H](OC)O[C@@H]1CO`, the composite z-score in test [1] is 0.48; in test [3] it was 0.508; in test [4], -0.0714; in test [5], 0.43; in test [6] it was 2.53; in [7], 1.29. Besides, the composite z-score in [8] turned out to be 1.29; in test [9], 0.492; in test [10], 0.66. The composite Z-score in test [2] is 0.525 (inactive).
For the molecule `C=CCNC(=O)[C@@H]1[C@H]2C(=O)O[C@H](c3ccccc3)[C@H](c3ccccc3)N2[C@H](c2ccccc2OCCO)[C@@]12C(=O)N(C(=O)OCCOC)c1ccc(C#CC3(O)CCCCCC3)cc12`, the composite z-score was 0.351 in test [1]; 0.11 in [3]; -0.0708 in test [4]; 0.354 in test [5]; 2.15 in test [6]; 0.618 in [7]. Also, the composite z-score in [8] was 1.29; in test [9] it was 0.755; in test [10], 1.07. For the same molecule, the composite Z-score in test [2] was 0.0141 (inactive).
For `CC(C)N1CC=CC23O[C@@H]4C=CCCOC(=O)C4[C@H]2C(=O)N(CCCO)[C@@H]3C1=O` (stereo not given in full), the composite z-score in test [1] was -0.682; in test [3], -0.112; in test [4], -0.0995; in test [5] it was 0.734; in test [6], -0.192; in test [7], 0.303. Besides, the composite z-score in test [8] was 0.334; in test [9] it was -0.347; in test [10], -0.0639. In addition, the composite Z-score in test [2] is -0.472 (inactive).
Regarding `CCCC[C@@H](O)C1=C(COc2ccccc2)C[C@H]2C(=O)N(Cc3ccccc3)C(=O)[C@H]2[C@H]1CO`, the composite z-score in [1] was 0.0031; in [3], -0.287; in test [4], -0.0795; in test [5], 0.099; in [6] it was 0.523; in [7] it was -0.523. In addition, the composite z-score in test [8] was determined as 0.426; in test [9], 0.228; in test [10], 0.395. Besides, the composite Z-score in test [2] is -0.861 (inactive).
Turning to `CC(CO)N1C(=O)[C@]2(C)C3C(=O)OCCC/C=C\[C@H]3OC23C=CCN(c2ccc(Cl)cc2)C(=O)[C@@H]13` (stereo not given in full), the composite z-score was 0.739 in test [1]; -0.186 in [3]; -0.14 in test [4]; 0.867 in test [5]; -0.354 in [6]; 0.644 in test [7]. The composite z-score in test [8] is -1.61; in [9], 0.217; in test [10] it was -0.474. Besides, the composite Z-score in test [2] is -0.462 (inactive).
On to `CC(C)(C)OC(=O)COc1cccc(C(=O)CCN2CCOCC2)c1`, for which the composite z-score in test [1] was 0.217; in [3], -0.0119; in [4] it was -0.074; in test [5], -0.382; in [6], 0.258; in test [7], -0.281. The composite z-score in test [8] was 0.656; in test [9], 0.309; in [10] it was -0.244. In addition, in [2], the composite Z-score was 0.784 (inactive).
Take `CC(=O)NCCCC[C@@H]1NC(=O)[C@@H]2C[C@H](C(=O)NCCCCCN)[C@H](c3cccc(OCCO)c3)N2C1=O`: the composite z-score in [1] came out at 0.379; in [3], 0.324; in test [4] it was 0.0181; in test [5], 0.697; in test [6], 0.812; in [7] it was 0.0312. For the same molecule, the composite z-score in test [8] was found to be 0.803; in test [9] it was 0.56; in [10] it was 1.11. Besides, the composite Z-score in [2] is 0.36 (inactive).
